In the library only some 2% were active in any assay of this set; here they are far more common.
NOD2-RIPK2 inh: NOD2-RIPK2 protein interaction inhibition; CHO BLA complementation NOD2-RIPK2, CCF4 ratio; inhibition, % at 4.98 µM; 0.38% of 360,000 active; O43353; in the data active means inhibition above about 21%;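 further: 0% = vehicle only and 100% = reference blocker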
Target sequence (O43353 whole entry, looked up): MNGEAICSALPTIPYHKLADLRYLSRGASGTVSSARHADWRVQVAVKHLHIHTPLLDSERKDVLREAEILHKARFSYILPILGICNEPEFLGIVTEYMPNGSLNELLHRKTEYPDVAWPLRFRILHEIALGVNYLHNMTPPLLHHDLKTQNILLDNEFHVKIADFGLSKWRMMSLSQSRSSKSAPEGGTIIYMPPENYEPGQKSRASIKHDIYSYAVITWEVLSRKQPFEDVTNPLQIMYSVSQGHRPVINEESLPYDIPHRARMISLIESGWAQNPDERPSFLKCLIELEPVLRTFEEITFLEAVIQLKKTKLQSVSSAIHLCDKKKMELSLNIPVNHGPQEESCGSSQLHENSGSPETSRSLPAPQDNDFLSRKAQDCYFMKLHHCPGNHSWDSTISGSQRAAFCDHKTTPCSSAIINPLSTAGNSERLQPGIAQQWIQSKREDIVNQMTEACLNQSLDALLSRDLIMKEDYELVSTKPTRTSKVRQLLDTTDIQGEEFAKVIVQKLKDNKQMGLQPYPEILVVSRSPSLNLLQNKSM
TLR9-MyD88 block: blocks human TLR9 binding to MyD88. 0.21% of 340,000 active. inhibition, % at 4.98 µM. AID 504734. CHO BLA complementation TLR9-MyD88, CCF4 FRET ratio. Q9NR96+Q99836;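 active means inhibition above the mean over all tested compounds plus 3 SD, cut at about 21% in these data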;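 further: 0% = DMSO only wells and 100% = clavulanate BLA inhibitor control wells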
Granule exo inh: blocks lytic granule exocytosis; TALL-104 LAMP-1 surface exposure, flow cytometry; cells stimulated with thapsigargin and PMA; inhibition, % at 10 µM; 0.66% of 360,000 active;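 active means inhibition above about 55%, limit read from the data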
TLR4-MyD88 BLA: TLR4-MyD88 interaction inhibition in cells. inhibition, % at 8.4 µM. 0.18% of 200,000 active. O00206+Q99836. HeLa CL3-4 TLR4/MyD88 BLA complementation, FRET ratio; in the data active means inhibition above about 25%;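 further: 0% = vehicle and 100% = reference inhibitor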
ABHD5-PLIN5 inh: blocks binding of human ABHD5 to perilipin-5. Q00G26+Q8WTS1. Split G. princeps luciferase complementation, luminescence, 4 h. inhibition, % at 4 µM. 0.78% of 360,000 active. AID 602281;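 active means inhibition above the mean inhibition across every tested compound plus 3 SD, cut at about 22% in these data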;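 further: 0% = DMSO only wells and the 100% control is not disclosed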
B2AR ag: human beta-2 adrenergic receptor agonism by FAP; P07550; Am2.2-beta2AR cells, FAP receptor internalization, flow cytometry; response, % (no concentration beside the values); 0.43% of 340,000 active;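 active means response above a set limit, near 3 SD of response in nonfluorescent compounds, cut at about 42% in these data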
B2AR ag CP1: agonists of human beta-2 adrenergic receptor. shares compounds with B2AR ag. Am2.2-beta2AR cells, FAP surface receptor, flow cytometry; stronger effect = lower value. percent response (surface receptor), % at 10 µM. 25% of 1,100 active;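 active means surface receptor percent response at or below 58%, roughly 3 SD from nonfluorescent compounds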
B2AR FAP counter: flagged in Am2.2 fluorescence counterscreen for beta-2AR agonists; shares compounds with B2AR ag; Am2.2 cells, FAP fluorogen flow cytometry; stronger effect = lower value; calls only at 10 µM; 1,100 tested, under 10 active; AID 588765;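 active means percent response below a set limit in fluorescence channel 1 and below 50% in channel 8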
TLR9-MyD88 cf: confirmation of human TLR9-MyD88 binding inhibitors; shares compounds with TLR9-MyD88 block; CHO TLR9/MyD88 BLA complementation, CCF4 FRET ratio; inhibition, % at 4.98 µM; 51% of 680 active;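 active means mean inhibition across three repeats above about 21% taken from the earlier screen, limit read from the data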;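 further: blue over green emission ratio reports constitutive TLR9 MyD88 association via BLA complementation; 0% = DMSO vehicle wells and 100% = clavulanate BLA inhibitor wells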
BLA counter-1: beta-lactamase reporter inhibition, counter-screen artifact | AID 540251 | shares compounds with TLR9-MyD88 block | inhibition, % at 4.98 µM | 7% of 680 active | CHO-BLA cells, CCF4 FRET ratio, BLA reporter;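 active means mean inhibition above a 50% cutoff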;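 further: counterscreen of TLR9-MyD88 hits on CMV-driven BLA in CHO-K1 cells; 0% = DMSO alone and 100% = clavulanate blocking BLA; higher means less blue over green ratio so more BLA blockade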
TLR9 CHO cytotox: CHO cell toxicity counter-screen for TLR9-MyD88 inhibitors | shares compounds with TLR9-MyD88 block | 39% of 680 active | TLR9-MyD88 CHO cells cytotoxicity, luminescence | AID 588336 | inhibition, % at 4.98 µM; in the data active means inhibition above about 11%
ABHD5-PLIN5 conf: confirmation of human ABHD5-PLIN5 interaction inhibitors; shares compounds with ABHD5-PLIN5 inh; 67% of 2,200 active; biochemical ABHD5-PLIN5 interaction, luminescence; inhibition, % at 4 µM; in the data active means inhibition above about 23%;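 further: 0% = DMSO vehicle wells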
HNF4 counter: active in HNF4 split-luciferase counter-screen for ABHD5-PLIN5 inhibitors | inhibition, % at 4 µM | 77% of 2,200 active | shares compounds with ABHD5-PLIN5 inh | HNF4 dimerization, luminescence, biochemical;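 active means mean inhibition across replicate wells exceeding the computed hit threshold, cut at about 13% in these data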;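 further: light from luciferase halves that rejoin when HNF4 fusion proteins dimerize; 0% = DMSO only wells and the 100% control is not given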
NOD2 RIPK2 conf: confirmation of human NOD2-RIPK2 interaction inhibitors. AID 624370. inhibition, % at 4.98 µM. 70% of 1,200 active. CHO cells, NOD2-RIPK2 BLA complementation, CCF4 FRET. shares compounds with NOD2-RIPK2 inh;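 active means mean inhibition across replicates above a set limit taken from the earlier primary screen, cut at about 21% in these data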;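 further: 0% = DMSO-only wells and the high end = clavulanate BLA-blocked wells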
BLA counter-2: hits BLA reporter in NOD2-RIPK2 inhibitor counterscreen; shares compounds with NOD2-RIPK2 inh; inhibition, % at 4.98 µM; 57% of 1,200 active; CHO BLA reporter, CCF4 FRET ratio; AID 624371;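 active means mean inhibition above the low-control mean inhibition plus three low-control SD, cut at about 11% in these data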;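 further: 0% = DMSO only wells and 100% = clavulanate high control wells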
Exocytosis CP01: lytic granule exocytosis inhibition. shares compounds with Granule exo inh. TALL-104 cells, LAMP-1 externalization, flow cytometry; stimulated with PMA plus thapsigargin. inhibition, % at 10 µM. 11% of 1,500 active. AID 651954; in the data active means inhibition above about 60%;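 further: 0% = stimulated vehicle wells and 100% = unstimulated wells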
Numbers without * were called inactive; i = inactive; . = no result given.

SMILES	NOD2-RIPK2 inh	TLR9-MyD88 block	Granule exo inh	TLR4-MyD88 BLA	ABHD5-PLIN5 inh	B2AR ag	B2AR ag CP1	B2AR FAP counter	Exocytosis CP01	others
C[C@H](CO)N1C[C@H](C)[C@@H](CN(C)S(=O)(=O)c2ccc3c(c2)OCCCO3)OCc2cn(nn2)CCCC1=O	7	-1	-1	.	-13	.	.	.	.
CO/N=C/c1ccc(Sc2ccc(C)cc2)c([N+](=O)[O-])c1	-18	-4	-10	13	2	7	.	.	.
CCOc1ccccc1CNC(=O)C1CCN(c2nnc(C)c3c(C)n(-c4ccc(C)cc4)nc23)CC1	37*	-6	58*	.	17	53*	24*	i	89*	NOD2 RIPK2 conf=35*;BLA counter-2=12*
Cc1ccccc1NC(=O)Cc1nc(COC(=O)c2ccc(S(C)(=O)=O)c([N+](=O)[O-])c2)cs1	45*	25*	3	.	27*	5	.	.	.	TLR9-MyD88 cf=17;BLA counter-1=6;TLR9 CHO cytotox=84*;ABHD5-PLIN5 conf=35*;HNF4 counter=42*;NOD2 RIPK2 conf=50*;BLA counter-2=11*
CCCCn1c2nc3ccccc3nc2c2c(=N)oc(C)nc21	-5	2	0	.	6	-17	.	.	.
OCCN1CCN(CC(O)COc2ccc(C34CC5CC(CC(C5)C3)C4)cc2)CC1 (configuration not stated)	5	22*	72*	-4	36*	61*	109	i	79*	TLR9-MyD88 cf=5;BLA counter-1=5;TLR9 CHO cytotox=40*;ABHD5-PLIN5 conf=15;HNF4 counter=5
CC(C)Nc1ccc(Nc2ccnc3cc4ccccc4cc23)cc1	7	-3	79*	.	10	80*	113	i	32
CS(=O)(=O)c1ncc(Cl)c(C(=O)Nc2ccc3ccccc3c2)n1	79*	45*	39	15	77*	48*	.	.	.	TLR9-MyD88 cf=51*;BLA counter-1=31;TLR9 CHO cytotox=99*;NOD2 RIPK2 conf=72*;BLA counter-2=41*
OCCCc1nc2n(n1)C(c1cccs1)C=C(c1ccccc1)N2 (configuration not stated)	.	.	.	24	.	.	.	.	.
COc1ccc(C(C(=O)NC2CCCC2)n2c(Cc3cc(F)cc(F)c3)nc3ccccc32)cc1 (configuration not stated)	0	.	-7	.	-6	.	.	.	.
O=C(OCc1ccccc1)N1CCC2CC1c1c2cccc1N1CCOCC1 (configuration not stated)	4	.	-1	.	3	.	.	.	.
CCC(=O)N1CCc2cc(Br)cc(S(=O)(=O)N(C)c3ccc(OC)cc3)c21	1	-2	74*	.	5	101*	19*	i	-12
COc1ccc(C=CC(=O)c2ccc(OCc3ccccc3)c(OC)c2)cc1OC	-4	5	-18	.	11	.	.	.	.
